# Data: the supplement of paper PMC8975748
# Structures can show the parent of a compound that is named as a salt.
# Tested on: Saccharomyces cerevisiae BY4741 SeMeCo community
# Experiment: z-score of subpopulation abundance vs DMSO median, subpopulation auxotrophic for M; higher = larger share of this subpopulation than in DMSO controls
# Conditions: 10 µM; 24 h; SM minimal medium; subpopulation (auxotrophy): M
# Method: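 Fluorescent four-plasmid SeMeCo (self-establishing metabolically cooperating S. cerevisiae BY4741 community; plasmids pH-mRuby2, pL-mWasabi, pU-eCFP, pM-TagRFP657) was grown 24 h in minimal SM medium with each Selleck FDA-approved drug at 10 µM in 384-well plates. Cells were fixed and imaged by high-content confocal microscopy. For each auxotrophic subpopulation (and the prototroph), a z-score gives the deviation from the DMSO vehicle-control population median.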
row,Structure (SMILES),z-score of subpopulation abundance
1,Cc1cccc(C)c1NC(=O)C1CCCCN1C (stereo not given) [Mepivacaine],0.42
2,CCCCCCCCCC(=O)NC1C(Oc2c3cc4cc2Oc2ccc(cc2Cl)C(OC2OC(CO)C(O)C(O)C2NC(C)=O)C2NC(=O)C(NC(=O)C4NC(=O)C4NC(=O)C(Cc5ccc(c(Cl)c5)O3)NC(=O)C(N)c3ccc(O)c(c3)Oc3cc(O)cc4c3)c3ccc(O)c(c3)-c3c(OC4OC(CO)C(O)C(O)C4O)cc(O)cc3C(C(=O)O)NC2=O)OC(CO)C(O)C1O (stereo not given) [Teicoplanin],0.97
3,COc1ccnc(C[S+]([O-])c2nc3cc(OC(F)F)ccc3[nH]2)c1OC (stereo not given) [Pantoprazole],0.27
4,CC(NCCC(c1ccccc1)c1ccccc1)c1ccccc1 (stereo not given) [Fendiline hydrochloride],-1.56
5,O=C1C(N(CO)C(=O)NCO)N(CO)C(=O)N1CO (stereo not given) [Diazolidinyl urea],-1.49
6,COc1ccc2cc3[n+](cc2c1OC)CCc1cc2c(cc1-3)OCO2 [Berberine Sulfate],0.74
7,NC[C@H]1O[C@H](O[C@H]2[C@H](O[C@@H]3O[C@H](CO)[C@@H](O)[C@H]3O)[C@@H](O)[C@H](N)C[C@@H]2N)[C@H](N)[C@@H](O)[C@@H]1O [Ribostamycin Sulfate],-0.49
8,CC(C(=O)O)c1ccc(C(=O)c2cccs2)cc1 (stereo not given) [Suprofen],-0.68
9,N#Cc1ccc2[nH]cc(CCCCN3CCN(c4ccc5oc(C(N)=O)cc5c4)CC3)c2c1 [Vilazodone HCl],1.09
10,Cc1onc(-c2ccccc2Cl)c1C(=O)N[C@@H]1C(=O)N2[C@@H]1SC(C)(C)[C@@H]2C(=O)O [Cloxacillin Sodium],0.44
11,CCCN(CCC)CCc1cccc2c1CC(=O)N2 [Ropinirole HCl],-0.4
12,Cc1nc2n(c(=O)c1CCN1CCC(c3noc4cc(F)ccc34)CC1)CCCC2O (stereo not given) [Paliperidone],0.41
13,C#CCN[C@@H]1CCc2ccccc21 [Rasagiline],-0.39
14,C#CCN(C)Cc1ccccc1 [Pargyline hydrochloride],-0.55
15,Clc1ccc(CSC(Cn2ccnc2)c2ccc(Cl)cc2Cl)cc1 (stereo not given) [Sulconazole Nitrate],-2.96
16,C=CC1=C(C(=O)O)N2C(=O)[C@@H](NC(=O)/C(=N\OCC(=O)O)c3csc(N)n3)[C@H]2SC1 [Cefixime],-0.61
17,CC(C)c1nc(N(C)S(C)(=O)=O)nc(-c2ccc(F)cc2)c1/C=C/[C@@H](O)C[C@@H](O)CC(=O)O [Rosuvastatin],-1.77
18,CC[C@@]1(O)C(=O)OCc2c1cc1n(c2=O)Cc2cc3cc(O)ccc3nc2-1 [(S)-10-Hydroxycamptothecin],0.87
19,NCC[C@H](O)C(=O)N[C@@H]1C[C@H](N)[C@@H](O[C@H]2O[C@H](CN)[C@@H](O)[C@H](O)[C@H]2O)[C@H](O)[C@H]1O[C@H]1O[C@H](CO)[C@@H](O)[C@H](N)[C@H]1O [Amikacin disulfate],-0.8
20,COc1cc2c(cc1OC)-c1cc3ccc(OC)c(OC)c3c[n+]1CC2 [Palmatine],-0.17

row,Structure (SMILES),z-score of subpopulation abundance
1,C=CC[N+]1([C@H]2C[C@H]3[C@@H]4CC[C@H]5C[C@H](O)[C@@H](N6CCOCC6)C[C@]5(C)[C@H]4CC[C@]3(C)[C@H]2OC(C)=O)CCCC1 [Rocuronium Bromide],-1.19
2,CCC(=O)O[C@@H]1CC(=O)O[C@H](C)C/C=C/C=C/[C@H](O)[C@H](C)C[C@H](CC=O)[C@H](O[C@@H]2O[C@H](C)[C@@H](O[C@H]3C[C@@](C)(O)[C@@H](OC(=O)CC)[C@H](C)O3)[C@H](N(C)C)[C@H]2O)[C@H]1OC [Midecamycin],1.11
3,Nc1nc2[nH]cc(CCc3ccc(C(=O)N[C@@H](CCC(=O)O)C(=O)O)cc3)c2c(=O)[nH]1 [Pemetrexed Disodium Hydrate],-9.02
4,CN1C2CCCC1CC(NC(=O)c1nn(C)c3ccccc13)C2 (stereo not given) [Granisetron],1.71
5,CCN1CCN(C(=O)N[C@@H](C(=O)N[C@@H]2C(=O)N3C(C(=O)O)=C(CSc4nnnn4C)CS[C@H]23)c2ccc(O)cc2)C(=O)C1=O [Cefoperazone],0.6
6,CO/N=C(\C(=O)N[C@@H]1C(=O)N2C(C(=O)O)=C(COC(N)=O)CS[C@H]12)c1ccco1 [Cefuroxime sodium],0.78
7,COCCCOc1ccnc(C[S+]([O-])c2nc3ccccc3[nH]2)c1C (stereo not given) [Rabeprazole],-1.07
8,CC/C=C(\C(=O)N[C@@H]1C(=O)N2C(C(=O)OCOC(=O)C(C)(C)C)=C(COC(N)=O)CS[C@H]12)c1csc(N)n1 [Cefcapene Pivoxil Hydrochloride],0.11
9,CCN(CC)CC#CCOC(=O)C(O)(c1ccccc1)C1CCCCC1 (stereo not given) [Oxybutynin chloride],-0.21
10,C[n+]1ccccc1/C=N/O [Pralidoxime chloride],1.37
11,COC(=O)C1=C(C)NC(C)=C(C(=O)OC(C)(C)CN(C)CCC(c2ccccc2)c2ccccc2)C1c1cccc([N+](=O)[O-])c1 (stereo not given) [Lercanidipine hydrochloride],0.32
12,CC1(C)S[C@@H]2[C@H](NC(=O)C(c3ccccc3)S(=O)(=O)O)C(=O)N2[C@H]1C(=O)O (stereo not given in full) [Sulbenicillin Sodium],0.41
13,N=C(N)NC(=N)N1CCOCC1 [Moroxydine HCl],-0.15
14,C#CCN[C@@H]1CCc2ccccc21 [Rasagiline Mesylate],0.65
15,COc1cc([C@@H]2c3cc4c(cc3[C@@H](O[C@@H]3O[C@@H]5CO[C@@H](c6cccs6)O[C@H]5[C@H](O)[C@H]3O)[C@H]3COC(=O)[C@H]23)OCO4)cc(OC)c1O [Teniposide],1.05
16,CCc1nn(CCCN2CCN(c3cccc(Cl)c3)CC2)c(=O)n1CCOc1ccccc1 [Nefazodone hydrochloride],-0.42
17,CC1(C)S[C@@H]2[C@H](NC(=O)[C@H](NC(=O)N3CCNC3=O)c3ccccc3)C(=O)N2[C@H]1C(=O)O [Azlocillin sodium salt],-0.54
18,CN1C[C@@H]2C[C@H]1CN2c1cc2c(cc1F)c(=O)c(C(=O)O)cn2C1CC1 [Danofloxacin Mesylate],0.03
19,CC1(C)[C@H](C(=O)O)N2C(=O)C[C@H]2S1(=O)=O [Sulbactam sodium],0.51
20,OC(CCCN1CCCCC1)(c1ccccc1)c1ccccc1 [Diphenidol HCl],0.98
